# Screening data deposited in PubChem by National Center for Advancing Translational Sciences (NCATS).
# VP16 counter: VP16 counterscreen qHTS for inhibitors of ROR gamma transcriptional activity. Drosophila S2 Gal4-VP16 UAS-luciferase, luminescence, 20 h. Potency, µM (titrated, usually from 53.6 µM), without a hit: top-dose activity, negative = inhibition, hits mostly inhibitors. 3.5% of 310,000 active;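 also: Gal4-VP16 expression switched on by copper sulfate through the metallothionein promoter; potency is read from the fitted curve at half-maximal effect; nearly all actives have a fitted effect of over 50% in size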
# TDP1 cell CPT: qHTS for Inhibitors of human tyrosyl-DNA phosphodiesterase 1 (TDP1): qHTS in cells in presence of CPT; 12% of 420,000 active; AID 686979, 2013; Potency, µM (series often up to 46.2 µM), for inactives: at the highest dose activity change, negative = growth inhibition, hits mostly inhibitors; chicken DT40 Tdp1-/-;hTDP1 cells + 20 nM CPT, ATP luminescence, 48 h; also: potency is read from the fitted curve at half-maximal effect; nearly all actives have a fitted effect of over 55% in size
#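 Cell growth measured by CellTiter-Glo luminescence after a minimum 48 h, 37 C compound exposure with 20 nM CPT in Tdp1-knockout DT40 cells stably expressing hTDP1, seeded 400/well; qHTS titration format.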
# DT40 TDP1 no CPT: qHTS for Inhibitors of human tyrosyl-DNA phosphodiesterase 1 (TDP1): qHTS in cells in absence of CPT. 15% of 420,000 active. DT40 Tdp1-/- hTDP1 cells, no CPT, ATP luminescence, 48 h. Potency, µM (doses to about 46.2 µM), for inactives: at the top dose activity change, negative = growth inhibition, hits mostly inhibitors; also: potency is read from the fitted curve at half-maximal effect; nearly all actives have a fitted effect of over 55% in size
#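 Chicken DT40 Tdp1-/- cells complemented with human TDP1, screened without camptothecin (DMSO vehicle only), 400 cells/well. Compounds pin-transferred, cells incubated at 37 °C for at least 48 hr. Growth read as ATP-dependent luminescence (CellTiter-Glo, 30 min at RT).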
# IL-1B inflam inh: qHTS for Inhibitors of Inflammasome Signaling: IL-1-beta AlphaLISA Primary Screen. 4.7% of 360,000 active. THP-1 LPS/ATP IL-1B secretion, AlphaLISA, 16 h; stronger effect = lower value. AID 743279, 2014. activity change, % at 57.5 µM; in the data active = activity change below about -50%; inconclusive = mostly about -30% to -49%
#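 THP-1 cells pretreated 1 hr with compounds (up to 57.5 uM final), then stimulated with LPS (250 ng/mL final) plus ATP (1.25 mM final); secreted IL-1B measured by AlphaLISA after 16 hr, decreased signal indicating inhibition.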
# RORg inh: qHTS for inhibitors of ROR gamma transcriptional activity. Drosophila S2 Gal4-RORgamma UAS-luciferase reporter, 20 h. Potency, µM (top dose mostly 53.6 µM), for inactives: at the highest dose activity change, negative = inhibition, most hits filed as inhibitors. 5.4% of 310,000 active; also: potency is read from the fitted curve at half-maximal effect; nearly all actives have a fitted effect of over 60% in size
# Target sequence (P51450 whole entry, looked up, the tested form may be a part): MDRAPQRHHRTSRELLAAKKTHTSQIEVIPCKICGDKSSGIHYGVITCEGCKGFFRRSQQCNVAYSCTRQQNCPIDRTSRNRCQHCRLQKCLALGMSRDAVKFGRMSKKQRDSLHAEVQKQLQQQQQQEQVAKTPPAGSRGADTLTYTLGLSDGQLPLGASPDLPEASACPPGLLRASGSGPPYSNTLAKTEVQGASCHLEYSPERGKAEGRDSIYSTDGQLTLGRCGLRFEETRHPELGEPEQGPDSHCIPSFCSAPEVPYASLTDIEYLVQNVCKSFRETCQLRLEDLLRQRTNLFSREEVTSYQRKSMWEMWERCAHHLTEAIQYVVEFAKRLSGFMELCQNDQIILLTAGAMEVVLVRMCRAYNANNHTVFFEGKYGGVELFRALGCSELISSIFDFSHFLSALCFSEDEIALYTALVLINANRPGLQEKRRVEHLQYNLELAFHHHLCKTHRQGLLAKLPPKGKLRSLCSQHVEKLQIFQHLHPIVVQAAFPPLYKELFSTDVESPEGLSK
#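 A Gal4/UAS one-hybrid system in insect cells: metallothionein-promoter Gal4–ROR gamma fusion plus Photinus luciferase reporter. Copper sulfate 700 uM final, 20 hr ambient incubation, luminescent detection after 10 min with reagent.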
# ELG1 DNA repair: qHTS screen for small molecules that inhibit ELG1-dependent DNA repair in human embryonic kidney (HEK293T) cells expressing luciferase-tagged ELG1; HEK293T ELG1-luciferase reporter, luminescence, 16 h; DNA damage induced by 5-fluorouridine; 2.3% of 330,000 active; Potency, µM (highest dose often 46.1 µM), without a hit: at the top dose activity change, negative = inhibition, most hits filed as inhibitors; AID 504467, 2011; also: potency is read from the fitted curve at half-maximal effect; nearly all actives have a fitted effect of over 55% in size
#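 Overnight (16 hr) co-exposure of 2,000 cells/well to 5-fluorouridine and compound at 37 °C preceded detection. Luciferase was quantified via ONE-Glo luminescence; loss of signal denotes inhibition.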
# Starred values were filed as active, the others as inactive; i = inactive; u = inconclusive; x = no result shown; ! = not active in a repeat; [ ] = dose if it differs, or a comment. Compounds with a hit are over-represented: about 21% of the library has one in this group of screens. Unless noted, calls follow the shape of the dose curve; as a rule, active = well fitted curve in the direction sought with a large enough effect; inconclusive = small, poorly fitted or top-dose-only effect, or another doubt; inactive = no such curve, though single readings can be large; an effect the other way counts as inactive or inconclusive. % is scaled to controls: 0 for no effect and ±100 for the full control effect.
SMILES,VP16 counter,TDP1 cell CPT,DT40 TDP1 no CPT,IL-1B inflam inh,RORg inh,ELG1 DNA repair
CCN(CC)S(=O)(=O)c1ccc(OCCNS(C)(=O)=O)cc1,-1.2%,6.51µM*,16.4µM*,-2.0,-5.3%,-2.9%
O=C1CCSC2(C(=O)N(Cc3ccccc3)c3ccccc32)N1c1ccccc1 (stereo not given),x,9.2µM*,14.6µM*,x,x,x
Cc1ccc(Nc2cc(C)nc(N3CCOCC3)n2)cc1,-6.1%,-28.0%,u,17.3,12.5%,u
c1nc(N2CCNCC2)c2cc(-c3ccc4c(c3)OCO4)ccc2n1,-5.0%,u,u,x,18.3%,x
Cc1cccc(/C=C2/Sc3ccc(C(=O)N4CCOCC4)cc3NC2=O)c1,-12.6%,u,u,-13.0,16.8%,u
CCOc1ccccc1NC(=O)Cn1nc(N2CCN(c3ccccc3)CC2)ccc1=O,x,u,18.4µM*,x,x,x
O=C(Nc1ccc(Cl)cc1)Nc1nnc(CSCc2ccccc2)s1,-0.6%,16.4µM*,18.4µM*,-3.3,5.4%,u
Oc1ccc(/C=N/N=C/c2ccc(O)c(O)c2)cc1O,u,u,18.4µM*,51.0,-17.7%,3.4%
CCN(CC(=O)NC1CCCC1)S(=O)(=O)c1ccc(Br)cc1,-2.8%,u,u,23.2,15.4%,u
COc1ccccc1-c1cnc(C(O)c2ccc(F)cc2C)[nH]1 (stereo not given),x,u,u,18.0,x,x
NNC(=O)C1SCCN1S(=O)(=O)c1ccc(Cl)cc1 (stereo not given),x,7.8%,-18.5%,-12.6,x,x
CC(=O)c1cccc(NC(=O)COc2cc(C)on2)c1,x,16.1%,-0.6%,-4.4,x,19.7%
CCN(C(=O)CSc1nccn1C)c1cccc2ccccc12,x,20.6µM*,10.3µM*,58.5,x,12.9%
Cc1nnc(N/N=C/c2ccccc2C(F)(F)F)n1N,x,-18.3%,-3.3%,-9.3,x,1.4%
CN(C(=O)c1ccc(NC(=O)Cc2ccc(NC(=O)C3CCN(C(=O)C4CCCC4)CC3)cc2)cc1)C1CCCC1,x,u,u,-17.5,x,x
CCOc1ccc(S(=O)(=O)/N=C(/Nc2ccc(OC)cc2)c2ccccc2)cc1,u,-1.4%,-28.8%,i,u,14.5%
COc1ccc(-c2cccc3c2OC(CNC(=O)c2ccc4c(c2)OCO4)C3)nn1 (stereo not given),x,17.2%[9.04 µM],-15.8%,x,x,x
COc1ccc(/C=C/C(=O)c2ccc3c(c2)OCCO3)cc1[N+](=O)[O-],1.0%,u,14.6µM*,-55.1*,0.5%,u
O=S(=O)(/N=C(/Nc1ccc(Cl)c(S(=O)(=O)Nc2ccccc2Cl)c1)c1ccc(F)cc1)c1ccccc1,-0.9%,2.7%,-6.5%,-74.8*!,u,-2.7%
Cc1ccc2ccccc2[n+]1CCCCI,x,-19.2%,-9.3%,x,x,x
c1ccc2c(c1)NCC1CCCN21 (stereo not given),-5.5%,20.6µM*,16.4µM*,14.8,-0.5%,u
Cc1ccc2c(Cl)cc(Cl)c(OCC(=O)N3CCCC3)c2n1,u,-21.7%,-11.7%,23.5,14.1µM*,-1.1%
Cc1nc(SCC(=O)Nc2ccc(S(=O)(=O)N3CCOCC3)cc2)c2c(C)c(C)sc2n1,x,25.9µM*,u,u,x,16.4µM*
COc1ccc(NC(=O)CSc2nnnn2C2CCCC2)cc1S(=O)(=O)N1CCOCC1,x,1.6%,-12.1%,1.3,x,x
CN1CCN(CCCNC(=O)c2ccc3c(Cl)c4c(nc3c2)CCCC4)CC1,-9.3%,u,20.6µM*,-55.9*,-0.1%,-0.2%
SMILES,VP16 counter,TDP1 cell CPT,DT40 TDP1 no CPT,IL-1B inflam inh,RORg inh,ELG1 DNA repair
O=C(Cc1ccc(S(=O)(=O)N2CCOCC2)s1)Nc1ccccc1N1CCOCC1,-0.4%,u,11.6µM*,25.4,10.6%,u
OC(Cc1cccc(C=NN2CCOCC2)n1)(C(F)(F)F)C(F)(F)F,x,5.5%,u,-7.2,x,x
COCCNC(=O)C1CCCN(C(=O)c2nc(C)oc2C)CC1 (stereo not given),x,4.0%,13.5%,3.3,x,x
Cc1cc(C)n(-c2ccc(C(=O)N3CCc4ccccc43)cc2)n1,-24.0%,u,16.4µM*,u,23.5%,18.9%
COc1ccc(CC(=O)Nc2cc3oc4ccccc4c3cc2OC)cc1,-18.7%,u,u,u,33.2%,u
C=CCNC(=S)NS(=O)(=O)c1cccs1,-4.4%,-1.2%,-11.2%,30.6,-29.9%,5.0%
Cc1ccc(O)c(Nc2ncnc3ccc([N+](=O)[O-])cc23)c1,9.8%,u,-28.6%,0.0,u,13µM*
C=CCNC(=O)c1cccc2c1C(=O)c1ccc(N3CCCC3)cc1S2(=O)=O,x,u,u,-19.0,x,-16.3%
CCOc1ccccc1/C=C/c1onc(C)c1S(=O)(=O)N1CCC(C(=O)N2CCCCC2)CC1,x,16.4µM*,20.6µM*,x,x,x
O=C(NC1CCCC1)C(C1CC1)n1c(C2CC2)nc2ccccc21 (stereo not given),x,7.9%,-17.8%,-27.7,x,x
C=CCNc1nc(NCC)nc(N2CCOCC2)n1,-23.3%,-26.4%,-24.6%,5.1,2µM*,3.6%
COc1cc(Cc2cc(OC)c(O)c(OC)c2)cc(OC)c1O,x,16.4µM*,20.6µM*,-0.8,x,x
Cn1nc(-c2ccc(Cl)cc2)c2cc(C(=O)NCCN3CCOCC3)sc21,-7.7%,-22.3%,u,-18.1,-14.0%,u
CCOC(=O)c1cc2c(=O)n3ccccc3nc2n(CC2CCCO2)c1=NC(=O)c1cccc(C)c1 (stereo not given),x,5.17µM*,5.8µM*,x,x,x
Cc1cc(Cl)cc(Cl)c1OCC(=O)NCc1ccco1,u,u,18.4µM*,u,u,24.9%
CCN(c1ccc(NC(=O)CCc2nc3sc4c(c3c(=O)[nH]2)CCCC4)cc1)C(C)C,x,29.1µM*,23.1µM*,21.3,x,12.0%
CCN1C(=O)[C@H]2[C@@H](c3ccc(C)cc3)N[C@]3(CCCN(Cc4ccc(F)cc4)C3=O)[C@H]2C1=O,x,u,u,2.5,x,x
Cc1ccc(N2C(=O)CSC23C(=O)N(CC(=O)NC2CCCCC2)c2ccccc23)cc1C (stereo not given),x,-16.7%,u,x,x,x
